The full list was thinned out, with hits kept by preference.
IDE exosite FP – displaces the probe from the exo-site of human IDE; purified IDE, FL-6b probe fluorescence polarization; stronger effect = lower value; z-score at 20 µM; 17,000 compounds, 6.3% hits; AID 1259349;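 active = z-score of -3 or lower, meaning strong loss of probe binding signal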;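 note: His-tagged human IDE residues 42-1019 made in E. coli with 30 nM FL-6b probe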
Target sequence (P14735 42-1019 limits assumed): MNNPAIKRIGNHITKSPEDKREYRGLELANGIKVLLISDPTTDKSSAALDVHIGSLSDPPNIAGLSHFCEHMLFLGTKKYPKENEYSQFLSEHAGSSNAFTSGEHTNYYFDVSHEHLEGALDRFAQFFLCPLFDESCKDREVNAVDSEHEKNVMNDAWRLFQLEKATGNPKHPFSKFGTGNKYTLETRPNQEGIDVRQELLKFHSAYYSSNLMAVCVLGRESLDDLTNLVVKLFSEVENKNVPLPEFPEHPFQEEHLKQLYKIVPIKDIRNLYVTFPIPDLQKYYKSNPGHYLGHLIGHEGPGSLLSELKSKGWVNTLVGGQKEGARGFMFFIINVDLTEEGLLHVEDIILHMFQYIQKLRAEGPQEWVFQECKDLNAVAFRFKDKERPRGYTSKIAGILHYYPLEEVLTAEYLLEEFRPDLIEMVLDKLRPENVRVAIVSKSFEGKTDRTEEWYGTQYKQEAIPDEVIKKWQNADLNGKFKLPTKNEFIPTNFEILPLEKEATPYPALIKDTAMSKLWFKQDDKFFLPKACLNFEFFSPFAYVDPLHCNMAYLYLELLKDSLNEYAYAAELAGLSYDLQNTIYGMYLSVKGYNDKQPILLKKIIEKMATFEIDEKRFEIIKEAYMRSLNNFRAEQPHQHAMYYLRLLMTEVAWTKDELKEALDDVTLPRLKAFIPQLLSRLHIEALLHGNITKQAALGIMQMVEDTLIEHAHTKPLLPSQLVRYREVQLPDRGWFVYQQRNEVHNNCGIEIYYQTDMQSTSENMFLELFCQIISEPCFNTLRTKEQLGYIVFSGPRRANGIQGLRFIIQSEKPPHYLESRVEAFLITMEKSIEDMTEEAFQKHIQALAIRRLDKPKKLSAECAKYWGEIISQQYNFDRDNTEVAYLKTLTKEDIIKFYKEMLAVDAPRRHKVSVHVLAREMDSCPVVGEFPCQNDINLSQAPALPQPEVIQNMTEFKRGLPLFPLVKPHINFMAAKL
Starred values were filed as active, the others as inactive; ! = not confirmed by another sample.

SMILES	IDE exosite FP
C[C@@H]1CC=CCCNC(=O)[C@@H](Cc2ccccc2)N(C)C(=O)c2ccccc2O1 (mixture of isomers)	1.6
COc1cccc(C#Cc2ccc([C@H]3[C@H](CO)N4C(=O)CN(C(=O)c5ccccc5)C[C@@H]34)cc2)c1	-2.2
COc1ccccc1NC(=O)N1CC(=O)N2[C@H](CO)[C@H](c3ccc(C#CC4CC4)cc3)[C@@H]2C1	-0.84
COc1cccc(-c2ccc([C@H]3[C@H](CO)N4C(=O)CN(C(=O)c5ccncc5)C[C@@H]34)cc2)c1	-4.6*
CN(C)CC(=O)N1[C@H](CO)[C@H](c2ccc(/C=C/c3ccccc3)cc2)[C@@H]1C#N	-1.5
CN(C)C(=O)c1cccc(-c2ccc([C@H]3[C@H](CO)N4CCCCN(C(=O)C5CCC5)C[C@@H]34)cc2)c1	1.9
COc1ccc(-c2ccc([C@H]3[C@@H](CO)N4CCCCN(CC5CCOCC5)C[C@@H]34)cc2)cc1	0.85
Cc1ccc(-c2ccc([C@@H]3[C@@H](CO)N4C(=O)CN(C(=O)c5ccncc5)C[C@@H]34)cc2)cc1	2
CO[C@@H]1CN(C)C(=O)c2cc(NS(=O)(=O)c3ccc(Cl)cc3)ccc2OC[C@@H](C)N(C(=O)NC(C)C)C[C@@H]1C	2.3
CC(=O)N1CCCCN2[C@H](C1)[C@H](c1ccc(-c3ccc(C)cc3)cc1)[C@@H]2CO	-1.8
CN(C)C(=O)c1cccc(-c2ccccc2[C@@H]2[C@@H](C#N)N(C(=O)C3CC3)[C@@H]2CO)c1	1.1
Cc1ccccc1-c1ccc([C@H]2[C@@H](CO)N3C(=O)CN(C(=O)c4ccccc4)C[C@@H]23)cc1	-8.3*
COc1cccc(-c2ccc([C@H]3[C@H](CO)N4CCCCN(C(=O)c5ccc(F)cc5)C[C@@H]34)cc2)c1	-2
CC(=O)NC[C@H]1[C@@H](c2ccc(C#C[C@@H](C)O)cc2)[C@@H](CO)N1Cc1ccccn1	-0.39
CCC(=O)N1[C@@H](CO)[C@H](c2ccccc2)C12CN(C(=O)c1ccc3c(c1)OCO3)C2	0.26
CCC(=O)N1[C@H](CO)[C@@H](c2ccccc2)[C@@H]1CN(C(C)C)S(C)(=O)=O	4.2
CCCC(=O)N1CCC2(CC1)CN(Cc1ccc(Cl)cc1)[C@@H](CO)c1[nH]c3cc(OC)ccc3c12	-1.7
Cc1ccc(-c2ccc([C@H]3[C@@H](CO)N4C(=O)CN(C(=O)c5cccnc5)C[C@H]34)cc2)cc1	-3.1*
O=C1CN(S(=O)(=O)c2cccc(F)c2)C[C@H]2[C@H](c3ccc(C4=CCCC4)cc3)[C@@H](CO)N12	-0.33
O=C(c1ccccc1)N1CC(=O)N2[C@H](CO)[C@H](c3ccc(/C=C/c4ccccc4)cc3)[C@H]2C1	-8.4*
O=C(Cc1ccccc1)N1CC(=O)N2[C@H](C1)[C@@H](c1ccc(C#Cc3ccccc3)cc1)[C@@H]2CO	-2.8
COCC(=O)N1CCCCN2[C@H](CO)[C@@H](c3ccc(-c4ccccc4)cc3)[C@@H]2C1	-0.53
OC[C@@H]1[C@@H](c2ccccc2)C2(CN(CCC(F)(F)F)C2)N1Cc1nccs1	0.23
COc1cccc(C#Cc2ccc([C@@H]3[C@@H](CO)N(C(=O)c4ccccn4)[C@H]3C#N)cc2)c1	-0.51
CN1C(=O)c2cc(NC(=O)Nc3ccccc3Cl)ccc2OC[C@@H]2O[C@H](CC(=O)O)CC[C@@H]21	-0.56
SMILES	IDE exosite FP
O=C(Cc1ccccn1)N1CC(=O)N2[C@H](CO)[C@H](c3ccc(C#CC4CC4)cc3)[C@@H]2C1	3.4
O=C(C1CCOCC1)N1CC(=O)N2[C@H](CO)[C@H](c3ccc(-c4cccnc4)cc3)[C@H]2C1	-1.7
C[C@@H]1CN([C@H](C)CO)C(=O)c2cc(NS(=O)(=O)c3cn(C)cn3)ccc2O[C@@H](C)CCCCO[C@H]1CN(C)C(=O)Nc1ccc(C(F)(F)F)cc1	-0.32
CN1c2ccc(Br)cc2[C@@H]2[C@@H](CCN2C(=O)CN2CCOCC2)[C@@H]1CO	2
Cc1ccc(-c2ccc([C@@H]3[C@@H](CO)N4CCCCN(C(=O)c5ccc(F)cc5)C[C@@H]34)cc2)cc1	1.8
CCCC(=O)N1CC2(C1)CN(Cc1cccnc1)[C@H](CO)c1[nH]c3cc(OC)ccc3c12	-3.1*
Cn1cnc(S(=O)(=O)N2[C@@H]3CNC[C@H]2C3c2ccc(-c3ccccc3F)cc2)c1 (some centres not stated)	-0.034
Cc1cccc(-c2ccc([C@@H]3[C@@H](CO)N4CCCCN(S(=O)(=O)c5ccccc5F)C[C@@H]34)cc2)c1	-27*
CCCNC(=O)N1C[C@@H]2N[C@H](C1)C2c1ccc(-c2ccccc2C)cc1 (some centres not stated)	-7.8*!
C/C=C/c1ccc(C2[C@H]3CNC[C@@H]2N3S(=O)(=O)c2ccc(C)cc2)cc1 (some centres not stated)	1.1
Cc1ccc(-c2ccc([C@@H]3[C@@H](CO)N4C(=O)CN(C(=O)c5ccncc5)C[C@H]34)cc2)cc1	-0.28
O=C(c1ccc(F)cc1)N1CC(=O)N2[C@H](CO)[C@@H](c3ccc(C#Cc4ccc(F)cc4)cc3)[C@@H]2C1	2.1
O=C1CN(S(=O)(=O)Cc2ccccc2)C[C@H]2[C@H](c3ccc(C#Cc4ccccc4)cc3)[C@@H](CO)N12	0.58
CC(C)NC(=O)N(C)C[C@H]1Oc2ccc(NC(=O)Cc3ccccc3)cc2CC(=O)N([C@H](C)CO)C[C@H]1C	1.2
O=S(=O)(c1cccs1)N1CCCCN2[C@@H](CO)[C@@H](c3ccc(-c4ccccc4)cc3)[C@@H]2C1	2.2
O=C(NCCN1CCCC1)c1cc2c(c(-c3cccc(C4=CCCC4)c3)n1)[C@@H](CCO)N(CC1CC1)C2	0.48
CN(C[C@H]1[C@@H](c2ccc(C3=CCCC3)cc2)[C@@H](CO)N1CCC(F)(F)F)S(C)(=O)=O	-0.77
C[C@@H]1CN([C@@H](C)CO)C(=O)c2ccccc2-c2ccccc2CO[C@@H]1CN(C)C(=O)[C@H](Cc1ccccc1)N(C)C	0.73
OC[C@@H]1[C@@H](c2ccc(-c3ccccc3F)cc2)[C@@H]2CN(Cc3ccncc3)CCCCN12	-1.5
Cc1ccc(-c2ccc([C@@H]3[C@H](CO)N4CCCCN(C(=O)c5ccncc5)C[C@@H]34)cc2)cc1	-1.2
O=C(c1ccc(F)cc1)N1CCCCN2[C@H](C1)[C@H](c1ccc(/C=C/c3ccccc3)cc1)[C@@H]2CO	5.3
COc1ccc(S(=O)(=O)N2[C@@H]3CNC[C@H]2C3c2ccc(-c3cccc(OC)c3)cc2)cc1 (some centres not stated)	3.4
CCC(=O)N1CCCCN2[C@H](CO)[C@H](c3ccc(C#Cc4ccccc4)cc3)[C@H]2C1	-4.7*
COc1ccccc1NC(=O)N1CC(=O)N2[C@H](CO)[C@@H](c3ccc(-c4cccc(C)c4)cc3)[C@@H]2C1	-9.4*
CN(C)CC#Cc1ccc([C@H]2[C@@H](CO)N3CCCCN(S(=O)(=O)c4ccccc4F)C[C@H]23)cc1	6
SMILES	IDE exosite FP
O=C(c1ccccc1)N1CC(=O)N2[C@H](CO)[C@H](c3ccc(C#CCC4CCCC4)cc3)[C@@H]2C1	3.6
CS(=O)(=O)N1[C@H](C#N)[C@H](c2ccc(-c3ccccc3F)cc2)[C@H]1CO	-1.7
O=C(C[C@H]1C[C@H]2c3cc(NC(=O)NC4CCCC4)ccc3O[C@H]2[C@H](CO)O1)NCc1ccccc1F	-1.1
Cc1ccc(-c2ccc([C@@H]3[C@H](CO)N4C(=O)CN(C(=O)CN5CCOCC5)C[C@@H]34)cc2)cc1	-0.58
N#C[C@H]1[C@H](c2ccccc2C2=CCCCC2)[C@@H](CO)N1C(=O)c1cccc(F)c1	1.5
O=C(C1CCCCC1)N1C[C@@H]2N[C@H](C1)C2c1ccc(-c2ccccc2F)cc1 (some centres not stated)	0.62
O=C(C1CCC1)N1CC(=O)N2[C@H](CO)[C@@H](c3ccc(-c4cccnc4)cc3)[C@H]2C1	1.7
COc1ccc(S(=O)(=O)N(C)C[C@@H]2Oc3ccc(NC(=O)Nc4ccc(C(F)(F)F)cc4)cc3C(=O)N([C@H](C)CO)C[C@H]2C)cc1	0.16
C[C@@H]1CN([C@H](C)CO)C(=O)CCCn2cc(nn2)CO[C@@H]1CN(C)C(=O)Nc1cccc(C(F)(F)F)c1	0.68

Source: PubChem BioAssay
